According to article PMC6451091, “NextPBM: a platform to study cell-specific transcription factor binding and cooperativity”:
In all, about 3,700 sequences were measured (“z-score”: median about 4, highest 2% from about 8.4 on). The entries come from a sample that favours the highest values as a whole.

Key:
[1] = target: PU.1 (IVT) (UniProt P17947 1-270); experiment: protein-binding microarray (PBM); 20 mM HEPES pH 7.9, 100 mM NaCl, 1 mM DTT, 0.2 mg/mL BSA, 0.02% Triton X-100, 2% milk, 0.4 mg/mL salmon testes DNA; 1 h; temperature not stated; high values mean tight binding; conditions: dsDNA, one strand shown
How it was run: (§1)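 Untagged full-length PU.1 was produced by coupled human in vitro transcription/translation and incubated for 1 h on custom double-stranded DNA microarrays in HEPES pH 7.9 containing 100 mM NaCl, 2% milk and salmon testes DNA. Each array carried 20-bp genomic sites and single-nucleotide variants, with 10 probes per site (5 per orientation). Bound protein was detected with anti-PU.1 followed by a fluorescent secondary antibody. Binding values are z-scores calculated from scanned fluorescence after linear-regression normalisation.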

[2] = target: PU.1 (IVT) (UniProt P17947 1-270); experiment: as above; conditions: dsDNA, one strand shown; remark: listed apart in the source
How it was run: as §1

Row | Sequence | binding signal [1] | binding signal [2]
1 | GCCTAGCACGAAAAGAGGAAGAGTCTTAGGTGCTAGGTCTTGATTCGCTTGACGCTGCTG | 5 z-score | 
2 | GCCTAGCACGAAGTAGGGAAGTGAAAGAGGTGCTAGGTCTTGATTCGCTTGACGCTGCTG | 3.36 z-score | 
3 | GCCTAGCACGAAAAGAGGAAGTTGGGGAAGTGCTAGGTCTTGATTCGCTTGACGCTGCTG |  | 8.94 z-score
4 | GCCTAGCACGAAAAGAGGAAGCCCATGTGGTGCTAGGTCTTGATTCGCTTGACGCTGCTG |  | 5.2 z-score
5 | GCCTAGCACGAAAAGAGGAAGTTGGACATGTGCTAGGTCTTGATTCGCTTGACGCTGCTG |  | 8.75 z-score
6 | GCCTAGCACGAAAAGAGGAAATGGGGAGTGTGCTAGGTCTTGATTCGCTTGACGCTGCTG | 5.14 z-score | 
7 | GCCTAGCACGAAAAGAGGAAGTCTTGCATGTGCTAGGTCTTGATTCGCTTGACGCTGCTG |  | 8.22 z-score
8 | GCCTAGCACGAAAAGGGGAAGTTGGGTTGGTGCTAGGTCTTGATTCGCTTGACGCTGCTG |  | 8.21 z-score
9 | GCCTAGCACAAAAAAAGGAAGTGAAAGTAGTGCTAGGTCTTGATTCGCTTGACGCTGCTG |  | 6.78 z-score
10 | GCCTAGCACGGTGGGAGGAAGTGATCGGTGTGCTAGGTCTTGATTCGCTTGACGCTGCTG | 3.72 z-score | 
11 | GCCTAGCACGAAAAGGGGAAGTGAGGGATGTGCTAGGTCTTGATTCGCTTGACGCTGCTG |  | 7.81 z-score
12 | GCCTAGCACGAAAAAAGGAAGTTGCACAGGTGCTAGGTCTTGATTCGCTTGACGCTGCTG |  | 6.42 z-score
13 | GCCTAGCACTGGGAGGAGAAGTGAAACCTGTGCTAGGTCTTGATTCGCTTGACGCTGCTG |  | 1.37 z-score
14 | GCCTAGCACTGAAAGAGGAATTGCAACCAGTGCTAGGTCTTGATTCGCTTGACGCTGCTG |  | 2.04 z-score
15 | GCCTAGCACGAAAAGAGGAAGTTAAAGAAGTGCTAGGTCTTGATTCGCTTGACGCTGCTG |  | 8.52 z-score
16 | GCCTAGCACGAAAAGAGGAAGTCTGAAAAGTGCTAGGTCTTGATTCGCTTGACGCTGCTG |  | 7.48 z-score
17 | GCCTAGCACGAAAAGAGGAAGTGAAGTTAGTGCTAGGTCTTGATTCGCTTGACGCTGCTG |  | 8.28 z-score
18 | GCCTAGCACAGTTGGAGGAAGTGGCACTTGTGCTAGGTCTTGATTCGCTTGACGCTGCTG |  | 2.78 z-score
19 | GCCTAGCACGAAAACAGGAAGTGGGGATGGTGCTAGGTCTTGATTCGCTTGACGCTGCTG |  | 7.43 z-score
20 | GCCTAGCACCAAAAGAGGAAGTCAAGCTGGTGCTAGGTCTTGATTCGCTTGACGCTGCTG |  | 7.88 z-score
21 | GCCTAGCACCAAAAGAGGAAGTGGTGAAAGTGCTAGGTCTTGATTCGCTTGACGCTGCTG |  | 8.4 z-score
22 | GCCTAGCACCAAAAGAGGAAGTGGTATCAGTGCTAGGTCTTGATTCGCTTGACGCTGCTG |  | 8.24 z-score
23 | GCCTAGCACCAAAGAAGGAAGTGAAACTGGTGCTAGGTCTTGATTCGCTTGACGCTGCTG |  | 4.74 z-score
24 | GCCTAGCACCAAAAGAGGAAGTCAGAGAGGTGCTAGGTCTTGATTCGCTTGACGCTGCTG |  | 7.94 z-score
25 | GCCTAGCACCAAAAGAGGAAGTTGGCAAAGTGCTAGGTCTTGATTCGCTTGACGCTGCTG |  | 8.72 z-score

Row | Sequence | binding signal [1] | binding signal [2]
26 | GCCTAGCACCAAAAGAGGAAGTGGCATATGTGCTAGGTCTTGATTCGCTTGACGCTGCTG |  | 8.01 z-score
27 | GCCTAGCACCAAAAGAGGAACTGCTGCTGGTGCTAGGTCTTGATTCGCTTGACGCTGCTG |  | 6.83 z-score
28 | GCCTAGCACCAAAAGAGGAAGTGAAGCTGGTGCTAGGTCTTGATTCGCTTGACGCTGCTG |  | 8.37 z-score
29 | GCCTAGCACTGAGAGAGGAAGTAACTTAAGTGCTAGGTCTTGATTCGCTTGACGCTGCTG | 5.44 z-score | 
30 | GCCTAGCACCTGCCAGGGAAGTGAAATCAGTGCTAGGTCTTGATTCGCTTGACGCTGCTG |  | 1.1 z-score
31 | GCCTAGCACGAGAAGAGGAAGTGAGATCTGTGCTAGGTCTTGATTCGCTTGACGCTGCTG |  | 6.45 z-score
32 | GCCTAGCACAAAAAGAGGAAGAGGGGACAGTGCTAGGTCTTGATTCGCTTGACGCTGCTG |  | 5.23 z-score
33 | GCCTAGCACAAAAAAGGGAAGTGATTTAAGTGCTAGGTCTTGATTCGCTTGACGCTGCTG |  | 8.59 z-score
34 | GCCTAGCACAAAAAGGGGAAGTGACATAAGTGCTAGGTCTTGATTCGCTTGACGCTGCTG |  | 8.47 z-score
35 | GCCTAGCACAAAAAAGGGAAGTGCCATAAGTGCTAGGTCTTGATTCGCTTGACGCTGCTG |  | 7.55 z-score
36 | GCCTAGCACAAAAAAGGGAAGTGAAAATAGTGCTAGGTCTTGATTCGCTTGACGCTGCTG |  | 7.69 z-score
37 | GCCTAGCACAAAAAAGGGAAGTGACATACGTGCTAGGTCTTGATTCGCTTGACGCTGCTG |  | 7.76 z-score
38 | GCCTAGCACAAAGTGGGGAAGTGACAAAAGTGCTAGGTCTTGATTCGCTTGACGCTGCTG | 3.36 z-score | 
39 | GCCTAGCACGAAAAGAGGAACCGTATGGTGTGCTAGGTCTTGATTCGCTTGACGCTGCTG |  | 5.79 z-score
40 | GCCTAGCACTAAAAGAGGAAGTAGCCAAAGTGCTAGGTCTTGATTCGCTTGACGCTGCTG |  | 8.23 z-score
41 | GCCTAGCACTAAAAGAGGAAGTAGGAATAGTGCTAGGTCTTGATTCGCTTGACGCTGCTG |  | 8.36 z-score
42 | GCCTAGCACTAAAAGAGGAAGAGGAAGAAGTGCTAGGTCTTGATTCGCTTGACGCTGCTG | 5.75 z-score | 
43 | GCCTAGCACTAAAAGAGGAAGTGACCTCAGTGCTAGGTCTTGATTCGCTTGACGCTGCTG |  | 7.82 z-score
44 | GCCTAGCACTAAAAGAGGAAGTGCAACCAGTGCTAGGTCTTGATTCGCTTGACGCTGCTG |  | 8.29 z-score
45 | GCCTAGCACTAAAAGAGGAAGTGCATTCAGTGCTAGGTCTTGATTCGCTTGACGCTGCTG |  | 8.5 z-score
46 | GCCTAGCACAGCAGGAGGAAGTGGGTGGAGTGCTAGGTCTTGATTCGCTTGACGCTGCTG | 3.97 z-score | 
47 | GCCTAGCACAAAAAAAGGAAATGAAATTAGTGCTAGGTCTTGATTCGCTTGACGCTGCTG |  | 3.65 z-score
48 | GCCTAGCACCAAAAGAGGAAGAGTCTGACGTGCTAGGTCTTGATTCGCTTGACGCTGCTG |  | 4.26 z-score
49 | GCCTAGCACACAAAAAGGAACTGTTCCCCGTGCTAGGTCTTGATTCGCTTGACGCTGCTG |  | 2.27 z-score
